# Rows were chosen to be rich in hits. Some 10% of all compounds tested hit in one or more screens of this group.
# G9a block = blocks human histone lysine methyltransferase G9a | Q96KQ7 | G9a H3K9 monomethylation, AlphaScreen, 2 h | Potency, µM (top dose mostly 102 µM), for inactives: at the highest dose activity, negative = inhibition, most hits filed as inhibitors | hit rate 8.8% among 350,000 | AID 504332; also: potency is read from the fitted curve at half-maximal effect; % is scaled to controls: 0 for no effect and ±100 for the full control effect; nearly all actives have a fitted effect of over 75% in size
#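 Quantitative HTS format: methyltransferase activity on a biotin-tagged H3K9 peptide is measured by AlphaScreen, using a rabbit anti-monomethyl-H3K9 antibody with streptavidin donor and anti-IgG acceptor beads. Final levels are 20 nM enzyme, 500 nM peptide, 20 uM SAM; 2 h RT.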
# Six1-Eya2 inh = inhibitors of human Six1/Eya2 interaction; Q15475+O00167; AlphaScreen GST-Six1/His-Eya2 binding, biochemical; stronger effect = lower value; activity change, % (test concentration not listed); hit rate 0.56% among 360,000; AID 651725; in the data active = activity change below about -65%; inconclusive = mostly about -30% to -63%; also: % is scaled to controls: 0 for no effect and ±100 for the full control effect
#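 AlphaScreen luminescence read after one hour at 37 °C in darkness. Pin-transferred compounds met GST-Six1 and His-Eya2 protein (5X stock 250 nM/500 nM) plus glutathione donor and Ni-chelate acceptor beads (5X, 50 ug/mL).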
# BAZ2B block = BAZ2B (human) inhibition; Q9UIF8; AlphaScreen BAZ2B-H3K14Ac peptide displacement; Potency, µM (titrated, usually from 114 µM), for the others: at the highest dose activity change, negative = inhibition, most hits filed as inhibitors; hit rate 4.4% among 360,000; also: potency is read from the fitted curve at half-maximal effect; % is scaled to controls: 0 for no effect and ±100 for the full control effect; nearly all actives have a fitted effect of over 60% in size
#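 BAZ2B 50 nM plus b-H3(5-23)K14Ac 50 nM, PBS pH 7.4/0.01% Tween-20, 30 min RT; compound added (max 110 uM), 30 min RT; streptavidin donor/Ni-chelate acceptor beads 10 ug/mL final, 20 min dark; AlphaScreen read.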
# CtBP-E1A blk = inhibitors of CtBP/E1A interaction; activity change, % (no concentration beside the values); AID 651724; AlphaScreen GST-E1A/His-CtBP binding, 1536-well; stronger effect = lower value; hit rate 0.49% among 340,000; in the data active = activity change below about -65%; inconclusive = mostly about -30% to -63%; also: % is scaled to controls: 0 for no effect and ±100 for the full control effect
#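 AlphaScreen with 125 nM GST-E1A and 125 nM His-CtBP (5X stocks) in Tris pH 8.0, 300 mM NaCl, BSA, Tween 20, TCEP. Compounds preincubated 2 h at 37 deg C, then glutathione donor/nickel acceptor beads added for 1 h at 37 deg C in dark.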
# JMJD2A Tudor = JMJD2A Tudor domain (human) inhibition; O75164; hit rate 4.4% among 390,000; Potency, µM (doses to about 114 µM), without a hit: at the top dose activity change, negative = inhibition, hits mostly inhibitors; AlphaScreen JMJD2A-Tudor / H3K4me3 peptide binding; AID 504339; also: potency is read from the fitted curve at half-maximal effect; % is scaled to controls: 0 for no effect and ±100 for the full control effect; nearly all actives have a fitted effect of over 50% in size
# HP1b chromo inh = HP1-beta chromodomain-methylated histone interaction inhibition; AlphaScreen HP1-beta / biotin-H3K9me3 peptide binding; Potency, µM (series often up to 114 µM), without a hit: at the top dose activity change, negative = inhibition, usual class: inhibitors; AID 540317; hit rate 0.56% among 390,000; also: potency is read from the fitted curve at half-maximal effect; nearly all actives have a fitted effect of over 70% in size
#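 Compound inhibition of the preformed complex between 50 nM HP1-beta and 50 nM biotinylated H3K9me3 peptide was read by AlphaScreen. Buffer was PBS pH 7.4 with 0.01% Tween-20. Incubations ran 30 min at room temperature, with 10 ug/mL donor/acceptor beads.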
# * marks the source's active call; other numbers are inactive results; ? = inconclusive; · = no result given; [ ] = dose if it differs, or a comment. Unless noted, calls follow the shape of the dose curve; as a rule, active = well fitted inhibition curve with a large enough effect; inconclusive = small, poorly fitted or top-dose-only effect; inactive = no such curve, though single readings can be large or run the other way.
SMILES,G9a block,Six1-Eya2 inh,BAZ2B block,CtBP-E1A blk,JMJD2A Tudor,HP1b chromo inh
CN1CCN(C(=S)c2cn(Cc3ccccc3)c3ccccc23)CC1,44.7µM*,-23.5,?,-3.1,?,7.0%
S=c1[nH]nc(-c2ccccc2)n1/N=C/c1cccc(Br)c1,-42.5%[0.501 µM],-8.7,-1.7%,-10.7,-25.2%,16.7%
CCN(CC)CCN(C(=O)c1ccc2ccccc2c1)c1nc2ccc(F)cc2s1,44.7µM*,-1.4,-28.6%[57.1 µM],1.1,?,37.1%
CCOC(=O)c1cc2occc2n1CC(=O)N1CCCc2ccccc21,?,-6.9,79.4µM*,-14.6,?,-29.1%
CCOc1ccccc1CNC(=O)c1cc(-c2ccc(Cl)s2)nc2ccccc12,-1.6%[59 µM],·,1.2%,·,-5.1%,11.7%
O=C(NCCCc1nc2ccccc2n1CCCOc1ccccc1)C1CCCCC1,·,·,·,·,0.8%[57.1 µM],24.1%[57 µM]
O=C(COC(=O)C1Cc2ccccc2CN1C(=O)c1ccccc1)Nc1ccc(SC(F)F)cc1 (centres undefined),79.4µM*,5.1,-12.1%,5.5,-32.2%,?
COc1ccc(C)cc1N(C(=O)c1ccccc1)c1nc2ccccc2s1,-11.6%[59 µM],-2.7,4.7%,4.0,0.3%,36.4%
COc1ccc(CNC(=O)Cc2c(C)c3cc4c(C)coc4cc3oc2=O)cc1OC,4.8%[59 µM],·,-10.2%,·,-29.2%,16.6%
CCN1CCN(C(=O)NC2CCCCC2)CC1,·,11.1,?,-9.2,28.2µM*,?
COc1cc(C(=S)N2CCOCC2)cc(OC)c1OC(=O)c1ccccc1Cl,·,-23.4,·,-9.1,·,·
CC1=NN(C(N)=S)C(=O)C1N=Nc1ccccc1C (centres undefined),0.6%[59 µM],2.8,-10.8%,-0.3,-25.0%,-1.0%
O=C(c1ccco1)N1CCN(C(=O)c2ccc(COc3ccc4c(c3)CCC4)o2)CC1,0.5%[0.0925 µM],-14.2,50.1µM*,21.1,?,9.8%
COc1ccc(N2CCN(c3cc(C)c4cccc(C)c4n3)CC2)cc1,12.6µM*,-23.5,?,-8.8,22.4µM*,?
CCC(=O)Nc1nc2ccc(NC(=O)COc3ccccc3)cc2s1,79.4µM*,6.4,-17.3%,4.9,-0.8%,36.3%
COC(=O)C1=C(CSc2nc3c(cc2C#N)CN(C)CC3)OC(N)=C(C#N)C1c1ccccc1F (centres undefined),14.1µM*,-18.5,?,-28.9,?,-19.2%
CCN(c1ccccc1)S(=O)(=O)c1ccc(C(=O)N(CCCN(C)C)c2nc3cc4c(cc3s2)OCO4)cc1,39.8µM*,?,-37.0%,-29.5,39.8µM*,?
Cc1nc(NC(=O)C(C)(C)C)sc1-c1csc(N)n1,·,-11.9,·,-3.2,·,·
CCOC(=O)c1ccc(S(=O)(=O)N2CCN(CC3CC=CCC3)CC2)cc1 (centres undefined),-1.1%,-0.4,2.5%,8.6,-0.7%,26.8%
O=C(NC(=S)Nc1ccccc1Br)C1CCC1,21.6%,3.9,3.0%,4.0,-10.3%,33.5%
CCN(CC)CCNc1cccc2sc3ccccc3c(=O)c12,·,-10.9,·,-13.7,·,·
Cc1ccc(-c2cc(C(=O)O)n[nH]2)o1,-4.3%[12.7 µM],-8.8,-4.9%,-7.0,25.1µM*,14.4%
Cc1ccc(C(=O)COC(=O)c2cnccn2)cc1,?,3.6,1.6%,4.0,-51.5%,29.8%
CN(Cc1cc(=O)n2ccsc2n1)C1CCCCC1,50.1µM*,0.2,-31.1%,-7.3,-3.4%,27.1%
CCCCn1c(N)c(N(CCOC)C(=O)c2cc3c(s2)CCC3)c(=O)[nH]c1=O,17.8µM*,-2.1,2.8%,8.5,-19.2%,8.9%
SMILES,G9a block,Six1-Eya2 inh,BAZ2B block,CtBP-E1A blk,JMJD2A Tudor,HP1b chromo inh
O=C(Nc1ccc(N2CCCC2)c(Cl)c1)c1cccs1,28.2µM*,-1.2,44.7µM*,-15.9,44.7µM*,?
O=[N+]([O-])c1cc(CN2CCC(O)CC2)ccc1Cl,12.6µM*,-0.9,50.1µM*,2.5,0.891µM*,?
COc1ccccc1NC(=S)Nc1cccc2cnccc12,25.1µM*,0.0,2.2%,1.9,-28.1%,-22.8%
Nn1c(SCc2ccccc2)nnc1-c1ccccn1,-7.5%[12.7 µM],2.2,14.1µM*,1.6,6.3%,39.9%
Cc1ccc2nc(CN3CCN(S(=O)(=O)c4ccccc4)CC3)oc2c1,6.1%[59 µM],·,-12.9%,·,-9.9%,12.3%
O=C(Cc1ccccc1)NCc1ccccn1,0.0%[0.501 µM],11.5,7.2%,-16.4,7.6%,34.3%
O=C(COC(=O)c1ccc2c(c1Cl)C(=O)c1ccccc1C2=O)NC1CC1,?,?,?,?,?,-3.3%
CCN(CC)CCCN1C(=O)C(O)=C(C(=O)c2ccco2)C1c1ccc(C)o1 (centres undefined),·,-11.4,·,3.1,?,15.5%
O=C(/C=C/c1ccco1)NCCc1ccc(F)cc1,39.8µM*,-8.7,79.4µM*,-1.1,-35.7%,?
O=C(COc1ccc(Br)cc1Cl)NCCCN1CCOCC1,-22.5%,-1.2,0.3%,5.5,-8.8%,34.6%
O=C(O)Cn1cc(CN2CCOCC2)c2ccccc21,?,-2.5,-1.6%,·,1.7%,64.5%
CN(C)c1ccc(-c2ccncc2)cc1,8.1%[2.33 µM],·,3.7%,·,·,·
CC(C)(C)OC(=O)[C@H]1[C@H](c2ccc([N+](=O)[O-])cc2)C2(C(=O)c3ccccc3C2=O)C2c3ccccc3C=NN21 (some centres undefined),14.1µM*,-22.6,39.8µM*,-8.7,?,-31.8%
CCOCc1nnc(NC(=O)c2ccc(OC)cc2)s1,9.6%[59 µM],3.7,11.1%,-3.7,-1.2%,30.1%
COc1ccc(C(=O)c2nccc3cc(OC)c(OC)cc23)cc1OC,-25.0%[2.33 µM],8.5,-34.4%,-6.9,-15.0%,13.5%
COc1cc(/C=N/n2c(-c3ccccc3)n[nH]c2=S)cc(OC)c1OC,·,-5.8,-5.4%,-3.0,5.01µM*,?
CC(C)CCNC(=O)NC(=O)CSc1ccc(S(=O)(=O)N2CCOCC2)cn1,1.58µM*,2.5,-5.3%,9.6,-15.8%,-10.2%
COc1ccc(Cc2nnc(NC(=O)CSc3ccc(Cl)cc3)s2)cc1OC,8.9%[59 µM],·,-1.6%,·,·,·
CCCc1cc2c(-c3ccccc3)cc(=O)oc2cc1OCc1ccc(C(=O)O)o1,44.7µM*,-5.2,?,·,-19.5%[11.4 µM],?
Cc1ccc(S(=O)(=O)c2cc3c(=O)n4ccccc4nc3n(CCCN3CCOCC3)c2=N)cc1C,11.5%,-9.8,-15.9%[57.1 µM],-24.9,-33.8%,12.5%
COc1ccccc1NC(=O)CSc1oc(-c2ccccc2)nc1S(=O)(=O)c1ccc(C)cc1,-25.1%[59 µM],·,-3.9%,·,1.4%,25.9%

# Assay outcomes: PubChem, National Center for Advancing Translational Sciences (NCATS)
